hcDAF12 agonist – activators of H. contortus DAF-12 nuclear receptor. HEK293 hcDAF-12 lit1-tk-luc reporter, luminescence; 0% DMSO, 100% Δ7-dafachronic acid. activation, % at 6.8 µM. 370,000 tested, 1.4% active. AID 652067;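 active = activation above the mean of all tested compounds plus 3 SD, cut at about 5.5% in these data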
DAX1 inh-1 – inhibitors of human orphan nuclear receptor DAX1 (NR0B1) | inhibition, % at 6.75 µM | P51843 | HEK293 Gal4-DAX1 luciferase reporter, luminescence | AID 504766 | 340,000 tested, 0.99% active;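 active = inhibition above the mean over all tested compounds plus 3 SD, cut at about 4.2% in these data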;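 also: inhibition shows as a rise in luminescence from relieved DAX1 repression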
Target sequence (P51843 207-470 limits assumed): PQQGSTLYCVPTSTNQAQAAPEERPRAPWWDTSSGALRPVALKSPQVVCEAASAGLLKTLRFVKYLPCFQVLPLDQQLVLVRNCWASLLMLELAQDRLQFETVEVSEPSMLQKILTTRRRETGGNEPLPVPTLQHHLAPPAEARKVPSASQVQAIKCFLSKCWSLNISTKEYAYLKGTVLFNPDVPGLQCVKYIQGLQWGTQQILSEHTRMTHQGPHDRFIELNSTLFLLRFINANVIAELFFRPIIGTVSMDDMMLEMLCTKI
ssDAF12 agonist – activators of S. stercoralis DAF-12 nuclear receptor; HEK293 ssDAF-12/GRIP1 lit1-tk-luc reporter, luminescence; % of 3 µM dafachronic acid response; activation, % at 6.8 µM; 370,000 tested, 1% active;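 active = activation above the mean over all tested compounds plus 3 SD, cut at about 0.9% in these data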
hgDAF-12 ag – hgDAF-12 agonism, primary luciferase screen. activation, % at 6.8 µM. HEK293 GAL4-hgDAF12 UAS-luciferase reporter, agonist luminescence; normalized to butyrate control. AID 687014. 370,000 tested, 1.8% active;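 active = activation above a cutoff set at the mean of all screened compounds plus 3 SD, cut at about 10% in these data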
DAX1 inh-2 – inhibitors of DAX1 repression of SF-1 activated StAR promoter; AID 652010; inhibition, % at 6.8 µM; HEK293T StAR-luciferase reporter, SF-1/DAX-1 repression relief; 370,000 tested, 1.1% active;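 active = inhibition above the mean over all tested compounds plus 3 SD, cut at about 3.6% in these data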;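 also: higher inhibition means more luminescence from relief of DAX-1 repression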
hgDAF12 conf – confirmation of H. glycines DAF-12 agonists | HEK293 GAL4-hgDAF12 luciferase reporter, agonist mode; percent of butyrate response | activation, % at 6.8 µM | shares compounds with hgDAF-12 ag | 3,300 tested, 80% active;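 active = mean activation over triplicate wells above the hit cutoff derived from the earlier primary screen, cut at about 11% in these data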
LXR ag 2 – LXR-beta agonism as DAF-12 counter-screen. activation, % at 6.8 µM. shares compounds with hgDAF-12 ag. HEK293 Gal4-LXR luciferase reporter, 24 h. AID 743051. 3,300 tested, under 10 active;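 active = mean activation of the triplicate above a set limit carried over from the primary screen, none filed active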
Target sequence (P55055 whole entry, looked up, the tested form may be a part): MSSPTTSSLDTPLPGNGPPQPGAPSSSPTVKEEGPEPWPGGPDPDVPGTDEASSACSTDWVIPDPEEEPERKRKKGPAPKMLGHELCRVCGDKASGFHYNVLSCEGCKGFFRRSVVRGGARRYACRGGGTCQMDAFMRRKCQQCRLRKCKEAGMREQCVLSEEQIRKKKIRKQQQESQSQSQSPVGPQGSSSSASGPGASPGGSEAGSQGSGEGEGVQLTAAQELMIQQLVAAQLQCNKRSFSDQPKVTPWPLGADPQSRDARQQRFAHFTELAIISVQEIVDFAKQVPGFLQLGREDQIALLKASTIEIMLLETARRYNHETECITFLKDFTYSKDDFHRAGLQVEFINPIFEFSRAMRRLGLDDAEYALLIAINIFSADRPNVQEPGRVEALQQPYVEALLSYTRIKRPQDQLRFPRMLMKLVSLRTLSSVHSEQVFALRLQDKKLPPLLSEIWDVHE
Of the large screens only hits and unclear results are named; the others gave an inactive call (follow-up assays come after a bar, where shown). Hits are enriched below; roughly 4.1% of the tested compounds scored in any of these assays.

CCCCNC(=O)c1cc(-c2ccc(OC)cc2)on1	hgDAF-12 ag 17 | hgDAF12 conf 16 | LXR ag 2 inactive
CC(C)Cn1c(-c2cccs2)nc2ccccc21	none
COc1ccc(C(=O)[C@H]2[C@H]3C(=O)N(c4ccc(OC(C)=O)cc4)C(=O)[C@H]3C3C=CC=NN32)cc1 (stereo partly specified)	none
COC(=O)C1CN(Cc2ccc(OC)cc2)CCS(=O)(=O)N1Cc1ccccc1 (stereo unspecified)	none (no result: DAX1 inh-1)
O=c1c(O)c(-c2ccc(O)cc2)oc2cc(O)cc(O)c12	hgDAF-12 ag 15.0 | hgDAF12 conf inactive | LXR ag 2 inactive
C/C(=N\Nc1nccnc1Cl)c1ccc(Br)cc1	hcDAF12 agonist 5.8, hgDAF-12 ag 17 | hgDAF12 conf inactive | LXR ag 2 inactive
CCOC(=O)NN1C(=O)c2ccccc2NC1(C)C	none
N#Cc1cccc(NC(=O)COC(=O)CCc2ccc(S(=O)(=O)N3CCOCC3)cc2)c1	none
Cc1ccc(C(=O)Nc2nnc(NC(=S)Nc3ccccc3)s2)cc1	none
COc1ccccc1C(=O)Nc1ccccn1	hgDAF-12 ag 14 | hgDAF12 conf 13 | LXR ag 2 inactive
O=C(Nc1ccc(F)c(Cl)c1)c1cc(C2CCCN(C(=O)C3CC3)C2)on1 (stereo unspecified)	hgDAF-12 ag 15, DAX1 inh-2 4.4 (no result: DAX1 inh-1) | hgDAF12 conf inactive | LXR ag 2 inactive
COc1ccc(CNc2oc(-c3cccc4ccccc34)nc2P(=O)(OC)OC)cc1	none
COC(=O)C1=C(C)N(Cc2ccc(Cl)cc2)C(=S)NC1c1ccc(Br)cc1 (stereo unspecified)	none (no result: DAX1 inh-1)
O=c1c2c(nc3cc(-c4ccc(Br)cc4)[nH]n13)CCCC2	DAX1 inh-1 6.3, ssDAF12 agonist 1.4, hgDAF-12 ag 14, DAX1 inh-2 3.7 | hgDAF12 conf 20 | LXR ag 2 inactive
c1ccc(-n2c(SCc3cccc4ccccc34)nnc2-c2ccncc2)cc1	none (no result: DAX1 inh-1)
CC(=O)c1ccc(NC(=O)c2noc3c2CCCCC3)cc1	hgDAF-12 ag 14, DAX1 inh-2 3.8 | hgDAF12 conf 17 | LXR ag 2 inactive
CCCCNC(=O)c1cc(-c2ccc(F)cc2)on1	hgDAF-12 ag 34 | hgDAF12 conf 42 | LXR ag 2 inactive
CCCCCn1nnnc1C1(C)CCSCC(=O)N1Cc1ccco1 (stereo unspecified)	none (no result: DAX1 inh-1)
COc1ccc(Cn2ccc3ccc(-c4ccc5ccn(C(=O)C6CC6)c5c4)cc32)cc1	none (no result: DAX1 inh-1)
Cc1cc2nc(-c3cccc(Cl)c3)c(Cc3cccc(Cl)c3)n2c(C)c1Br	none (no result: DAX1 inh-1)
Cc1ccccc1CN1CCCCC(NC(=O)c2ccc(Br)cc2)C1=O (stereo unspecified)	none (no result: DAX1 inh-1)
c1cnc(SCCOc2ccc3c(c2)CCC3)nc1	DAX1 inh-1 7.6, hgDAF-12 ag 15.2, DAX1 inh-2 3.7 | hgDAF12 conf 17.2 | LXR ag 2 inactive
Cc1ccc(N2CCN(C(=O)c3cn(CC4CCCCC4)nn3)C(C)C2)cc1 (stereo unspecified)	ssDAF12 agonist 1.0, hgDAF-12 ag 15, DAX1 inh-2 4.3 | hgDAF12 conf 13 | LXR ag 2 inactive
Cc1cc(C)cc(NC(=O)NCCCN2CCN(c3ccc(F)cc3)CC2)c1	none (no result: DAX1 inh-1)
N#Cc1cccc(CNCC(=O)N2CCC3(CC2)OCCO3)c1	none (no result: DAX1 inh-1)
COc1cccc(CNC(=O)[C@H]2CCCN2C(=O)[C@H]2CCCN2C(=O)N2CCOCC2)c1	none (no result: DAX1 inh-1)
Cc1[nH]n(-c2ccccc2)c(=O)c1C=NC1CCCCC1	none
Cc1ccc(NC(=O)c2ccc3ncsc3c2)cc1S(=O)(=O)N(C)C	hgDAF-12 ag 19.5 (no result: DAX1 inh-1) | hgDAF12 conf 13.9 | LXR ag 2 inactive
Cc1csc(NC(=O)c2ccc3c(c2)OCO3)n1	hgDAF-12 ag 17 | hgDAF12 conf 16 | LXR ag 2 inactive
COc1ccccc1C(C(C(=O)c1ccccc1)N1CCOCC1)N1CCOCC1 (stereo unspecified)	hgDAF-12 ag 14 | hgDAF12 conf inactive | LXR ag 2 inactive
Cc1c(C(=O)Nc2ccccc2F)cnn1-c1ccccc1	hgDAF-12 ag 13.6 | hgDAF12 conf 12.8 | LXR ag 2 inactive
CC(C)(C)c1ccc(NC(=O)c2ccc(=O)[nH]n2)cc1	DAX1 inh-1 5.6, hgDAF-12 ag 17 | hgDAF12 conf 14 | LXR ag 2 inactive
CCC(=O)Nc1cccc(-c2ccc(N3CCC(C)CC3)nn2)c1	hcDAF12 agonist 5.8, ssDAF12 agonist 1.0, hgDAF-12 ag 17.6 | hgDAF12 conf 12.5 | LXR ag 2 inactive
Cc1ccc(NC(=O)c2cc3c(s2)CCCC3)cc1	DAX1 inh-1 6.6, hgDAF-12 ag 19, DAX1 inh-2 4.2 | hgDAF12 conf 17 | LXR ag 2 inactive
CCOCCCNC(=O)CNC(=S)N(Cc1ccccc1F)C1CCCCC1	none
N#C/C(=C(/O)c1ccco1)c1nc2ccccc2[nH]1	DAX1 inh-1 5.0, ssDAF12 agonist 1.2, hgDAF-12 ag 22, DAX1 inh-2 3.9 | hgDAF12 conf 23 | LXR ag 2 inactive
COc1ccc(CN(CC(=O)NCc2ccc3c(c2)OCO3)C(=O)c2csnn2)cc1	none
CC(=O)c1ccc(NC(=S)NCCc2cccc(Cl)c2)cc1	hgDAF-12 ag 17.1 | hgDAF12 conf 12.0 | LXR ag 2 inactive
COc1cccc(CC(=O)N(Cc2ccccc2)c2ccccc2C(=O)Nc2cc(OC)ccc2OC)c1	none (no result: DAX1 inh-1)
COc1ccc(C(=O)Nc2cc(C)on2)c(OC)c1	hgDAF-12 ag 15 | hgDAF12 conf 13 | LXR ag 2 inactive
Cc1c(C(=O)NC2CCCc3ccccc32)oc2ccc(S(=O)(=O)N3CCCC3)cc12 (stereo unspecified)	none
Cc1cccc(-c2nnc(-c3ccccc3)o2)c1	hgDAF-12 ag 13 | hgDAF12 conf 16 | LXR ag 2 inactive
Cc1cc(C(=O)NC2=NCCS2)cs1	hgDAF-12 ag 17 | hgDAF12 conf 15 | LXR ag 2 inactive
COc1ccc(C2(C)NC(=O)N(CC(=O)Nc3ccc(-c4nc5ccc(C)cc5s4)cc3)C2=O)cc1 (stereo unspecified)	hgDAF-12 ag 19 (no result: DAX1 inh-1) | hgDAF12 conf 11 | LXR ag 2 inactive
C#CCN1CC(N(C)CCOC(=O)c2ccc([N+](=O)[O-])cc2)CS1(=O)=O (stereo unspecified)	none (no result: DAX1 inh-1)
COc1ccc2c(c1)CCCN2C(=O)C1CCCN(S(=O)(=O)c2c(C(C)C)cc(C(C)C)cc2C(C)C)C1 (stereo unspecified)	none (no result: DAX1 inh-1)
O=C(/C=C/c1cccs1)Nc1nncs1	none
Cc1nn(-c2ccccc2)cc1C(=S)Nc1ccccc1	hgDAF-12 ag 14 | hgDAF12 conf inactive | LXR ag 2 inactive
COc1cc2c(cc1NC(=O)C(C)N1CCN(S(=O)(=O)c3ccc(C)c(C)c3)CC1)oc1ccccc12 (stereo unspecified)	none
FC(F)(F)c1ccc(Cn2ccc3ccc(-c4ccc5ccn(Cc6ccccc6)c5c4)cc32)cc1	none (no result: DAX1 inh-1)
